DT40 TDP1 CPT: DT40-hTDP1 cell growth loss with CPT | 420,000 compounds, 12% hits | Potency, µM (series often up to 46.2 µM), most hits filed as inhibitors | chicken DT40 Tdp1-/-;hTDP1 cells + 20 nM CPT, ATP luminescence, 48 h | AID 686979; note: nearly all actives have a fitted effect of over 55% in size
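Cell growth measured by CellTiter-Glo luminescence after a minimum 48 h, 37 C compound exposure with 20 nM CPT in Tdp1-knockout DT40 cells stably expressing hTDP1, seeded 400/well; qHTS titration format.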
Giardia killer: kills Giardia lamblia; 340,000 compounds, 0.15% hits; activity change, % at 7.66 µM, hits read low; Giardia lamblia trophozoite viability; in the data active = activity change below about -80%; inconclusive = between about -30% and that limit;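 note: parasites exposed to compound for two days anaerobically before the ATP read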
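Compounds were tested on trophozoites seeded at 100 cells/well and held 48 hrs at 37 deg C anaerobically. An ATP-based luminescent kit measured the remaining live cells.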
TDP1 block: inhibitors of human tyrosyl-DNA phosphodiesterase TDP1; recombinant TDP1, AlphaScreen DNA substrate cleavage; Potency, µM (highest dose often 130 µM), usual class: inhibitors; 350,000 compounds, 0.28% hits; note: nearly all actives have a fitted effect of over 40% in size
Target sequence (Q9NUW8 whole entry, looked up): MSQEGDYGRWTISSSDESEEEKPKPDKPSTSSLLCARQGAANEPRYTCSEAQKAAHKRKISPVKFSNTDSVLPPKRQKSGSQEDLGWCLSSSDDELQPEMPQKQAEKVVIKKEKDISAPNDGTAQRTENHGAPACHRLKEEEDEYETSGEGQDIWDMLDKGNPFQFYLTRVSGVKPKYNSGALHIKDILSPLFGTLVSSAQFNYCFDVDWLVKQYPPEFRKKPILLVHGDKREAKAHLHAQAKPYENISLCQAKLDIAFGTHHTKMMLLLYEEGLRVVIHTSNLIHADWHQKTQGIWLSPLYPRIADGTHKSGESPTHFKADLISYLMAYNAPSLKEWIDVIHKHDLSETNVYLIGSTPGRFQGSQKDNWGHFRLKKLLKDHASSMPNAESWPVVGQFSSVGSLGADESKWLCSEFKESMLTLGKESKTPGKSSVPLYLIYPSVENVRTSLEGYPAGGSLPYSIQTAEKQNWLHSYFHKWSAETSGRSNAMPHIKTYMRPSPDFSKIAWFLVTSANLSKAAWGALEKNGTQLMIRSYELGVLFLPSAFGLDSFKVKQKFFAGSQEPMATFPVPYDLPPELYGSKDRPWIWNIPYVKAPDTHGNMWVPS
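Tdp1 1 nM final; 15 min RT w/ cpd; substrate 15 nM, 5 min; beads 10 ug/ml, 10 min; AlphaScreen read. Neg ctrl: no enzyme.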
ELG1 repair inh: ELG1-dependent DNA repair inhibition | HEK293T ELG1-luciferase reporter, luminescence, 16 h; DNA damage induced by 5-fluorouridine | Potency, µM (highest dose often 46.1 µM), most hits filed as inhibitors | 330,000 compounds, 2.3% hits | AID 504467; note: nearly all actives have a fitted effect of over 55% in size
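In this reporter screen, reduction of luminescence relative to DMSO vehicle indicated activity. Compounds and 5-fluorouridine were added together to 2,000 cells per well, incubated for 16 hr at 37 °C, then developed with ONE-Glo.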
IL-1B inflam inh: inhibitors of inflammasome signaling (IL-1 beta secretion); activity change, % at 57.5 µM; THP-1 LPS/ATP IL-1B secretion, AlphaLISA, 16 h; active compounds read low; 360,000 compounds, 4.7% hits; in the data active = activity change below about -50%; inconclusive = mostly about -30% to -49%
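THP-1 cells pretreated 1 hr with compounds (up to 57.5 uM final), then stimulated with LPS (250 ng/mL final) plus ATP (1.25 mM final); secreted IL-1B measured by AlphaLISA after 16 hr, decreased signal indicating inhibition.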
DT40 TDP1 no CPT: qHTS for Inhibitors of human tyrosyl-DNA phosphodiesterase 1 (TDP1): qHTS in cells in absence of CPT; DT40 Tdp1-/- hTDP1 cells, no CPT, ATP luminescence, 48 h; 420,000 compounds, 15% hits; Potency, µM (titrated, usually from 46.2 µM), usual class: inhibitors; AID 686978, 2013; note: nearly all actives have a fitted effect of over 55% in size
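Luminescent ATP content (CellTiter-Glo) served as the growth readout. Knockout chicken DT40 cells expressing human TDP1 were exposed to compounds without camptothecin for a minimum 48 hr at 37 °C.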
Hits are given with their value; - = inactive; ? = inconclusive; . = no result shown; [ ] = another dose, or the depositor's remark. An excerpt weighted towards active compounds, which were near 19% of everything screened. Unless noted, calls come from the whole dose curve; as a rule, active = well fitted curve in the direction sought with a large enough effect; inconclusive = small, poorly fitted or top-dose-only effect, or another doubt; inactive = no such curve, though single readings can be large; an effect the other way counts as inactive or inconclusive.

SMILES	DT40 TDP1 CPT	Giardia killer	TDP1 block	ELG1 repair inh	IL-1B inflam inh	DT40 TDP1 no CPT
CCSc1nc2sc3c(c2c(=O)n1C1CCCCC1)CCN(C)C3	16.4µM	-	-	-	-	14.6µM
O=S(=O)(N[C@H](CO)c1ccccc1)c1ccc(Br)cc1F	-	-	-	-	-	-
Cc1cc(NC(=O)CSc2nc3c(C)ccc(C)c3cc2C#N)no1	?	-	-	-	-	-
CCCC(=O)N1c2ccccc2C(=C2SC(C(=O)OC)=C(C(=O)OC)S2)C(=S)C1(C)C	15µM	-	-	?	-	26µM
CCN(CC)N=Nc1ccc(S(=O)(=O)Nc2nc(C)cc(C)n2)cc1	-	-	-	-	-	-
CSCCC(NS(=O)(=O)c1ccc2c(c1)OCCO2)C(=O)N(C)Cc1ccc(F)cc1 (centres undefined)	23µM	-	-[0.505 µM]	?	-	13µM
COC(=O)c1ccc(C(=O)Nc2ccc(F)cc2)cc1	10µM	-	-	?	-	8.2µM
CCCCN(CCCC)S(=O)(=O)c1ccc(C(=O)Nc2nnc(CSC)o2)cc1	15µM	-	-	-	-	9.2µM
COc1ccc(NC(=O)Cn2c3ncccc3c(=O)n2-c2ccc(C)c(C)c2)c(OC)c1	-	.	-	.	.	-
O=C(NCc1cccnc1)c1cc(C(=O)NCc2cccnc2)cc([N+](=O)[O-])c1	-	.	.	.	-	-
O=C(OCn1ncc(Cl)c(Cl)c1=O)c1cccc(C(F)(F)F)c1	?	-	-	?	-101.3	3.26µM
FC(F)C(F)(F)Oc1cccc(Nc2nccn3c(-c4cccc5cccnc45)cnc23)c1	26µM	.	.	.	-	23µM
Cc1nc2c(c(=O)n1Cc1ccccc1Cl)c1nc3ccccc3nc1n2Cc1ccco1	.	.	-	-	.	.
COc1cc2cc(C(c3nnnn3C(C)(C)C)N3CCc4ccccc43)c(=O)[nH]c2cc1OC (centres undefined)	-	-	-	-	-	21µM
Cc1cc(Nc2nc3ccccc3c3nnc(C)n23)ccc1Br	?	.	-	.	.	18.4µM
O=C(CSc1ncc2c(n1)-c1cc(Cl)ccc1N(Cc1ccccc1)S2(=O)=O)NCCc1ccccc1	?	.	-	.	.	?
Cc1nc(CN(C)C(=O)c2cc(COc3ccc4ncccc4c3)on2)cs1	5.8µM	-	-	?	-	5.8µM
Cc1cc2c(cc1S(=O)(=O)NCc1ccc(F)cc1)OCC(=O)N2	-	.	-	.	.	-
Cc1ccccc1C(=O)N(CC(=O)Nc1sc(C)c(C)c1C(N)=O)C1CCCC1	?	-	-	-	-	15µM
CC(=O)OCC1(C)CN(c2ccccc2)N(C(=O)c2ccc(C(C)(C)C)cc2)C1=O (centres undefined)	?	-	-	-	-	?
Nc1nc(C(c2ccccc2)c2ccccc2)cs1	?	-	.	-	-	?
O=C(Nc1ccc(Br)cn1)c1cccc(C(=O)Nc2ccc(Br)cn2)c1	?	-	.	?	-	?
COc1cc(NC(=O)c2ccc(-c3cccc(F)c3)o2)ccc1NC(=O)c1ccccc1Cl	18.4µM	-	-	?	-	18.4µM
O=S(=O)(Nc1cccc(-c2ccc(N3CCCCC3)nn2)c1)c1ccc(F)cc1F	?	.	-	.	.	26µM
O=S1(=O)CCS(=O)(=O)C1c1ccccc1	?	-	.	.	?	?
SMILES	DT40 TDP1 CPT	Giardia killer	TDP1 block	ELG1 repair inh	IL-1B inflam inh	DT40 TDP1 no CPT
O=C(COC(=O)[C@@H]1CC(O)CN1S(=O)(=O)c1ccccc1[N+](=O)[O-])Nc1ccc2ccccc2c1 (some centres undefined)	-	-	-	?	-	-
COc1ccc(-c2cnnc(N/N=C/c3ccc(O)c(O)c3)n2)cc1	7.3µM	-	-	-	-	9.2µM
O=C(COCc1cc(-c2cccs2)on1)NCc1ccc(Cl)cc1	-	.	-	.	.	-
Cc1ccc(-n2nc3c(N4CCCC(C(=O)NCCc5ccccc5)C4)nnc(C)c3c2C)cc1 (centres undefined)	16.4µM	.	-	.	.	16.4µM
C=CCSc1n[nH]c(-c2ccc(OCCC)cc2)n1	29µM	-	-	?	-	16µM
O=C(Nc1ccncc1)Nc1cccc(Cl)c1Cl	23.1µM	-	-	-	-	?
C#CC(c1ccccc1)(c1ccccc1)n1ccnc1	?	.	.	.	-	23µM
Cc1cc(C)cc(C(=O)Nc2cccc(NC(=O)c3ccco3)c2)c1	?	-	-	?	-	?
CS(=O)(=O)c1ccc([C@@H](O)[C@@H](CO)NC(=O)C(Cl)Cl)cc1	5.8µM	-	.	-	-	3.7µM
O=C(NCC1CCCO1)C(c1cccs1)N(Cc1cccs1)C(=O)c1ccc(-c2ccccc2)[nH]1 (centres undefined)	13µM	-	-	?	?	?
Cc1ccc(NC=C(S(=O)(=O)c2ccccc2)S(=O)(=O)c2ccccc2)cc1	-	-	-	-	-	?
Cc1c(C=O)c2ccccc2n1CC(=O)NC(C)c1ccccc1 (centres undefined)	?	-	-	?	-	23µM
COc1ccc(NC(=O)c2c(-c3ccccc3)c(-c3ccccc3)nn(C)c2=O)c(OC)c1	16.4µM	.	-	.	.	?
Cc1ccc(-c2cc(NC(=O)c3cccc(C)c3)on2)cc1	-	.	-	.	.	-
COc1ccc(CNCc2ccccc2C(F)(F)F)cc1	-	-	.	-	-	-
Cc1ccccc1COc1ccc(/C=N/NC(=O)c2nnn(-c3nonc3N)c2CN2CCC(C)CC2)cc1	10µM	?	-	-	?	3.3µM
O=C(Cc1ccc(F)cc1)Nc1cccc(-c2cn3c(n2)SCC3)c1	?	-	-	16.4µM	?	?
O=C(NCc1ccc(OC(F)(F)F)cc1)c1cccc2c1C(=O)c1ccc(N3CCCC3)cc1S2(=O)=O	-	-	-	-	-	18µM
O=C(Nc1ccc(Cc2ccncc2)cc1)c1cccc([N+](=O)[O-])c1	?	-	-	-	-	?

Screens: PubChem BioAssay, National Center for Advancing Translational Sciences (NCATS)
